6 compounds from PubChem BioAssay (NCATS) can be followed below.

Records with an inconclusive call do not appear. Values without a mark were called inactive. Calls of active or inactive are those of the source. Calls come from the whole dose curve; as a rule, active = well fitted curve in the direction sought with a large enough effect; inconclusive = small, poorly fitted or top-dose-only effect, or another doubt; inactive = no such curve, though single readings can be large; an effect the other way counts as inactive or inconclusive.

The nature of assay [1]: UWB1.289 Cancer Cell Toxicity qHTS against the NCATS CANVASS Library (AID 1347347). Note: nearly all actives have a fitted effect of over 60% in size. Note: potency is the fitted concentration of half-maximal effect. A digest of the protocol:
(§1)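 Per well, 1000 cells; exposure 72 h with compound at 11 final concentrations; readout CellTiter-Glo luminescence.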
A general note: In qHTS, concentration-response curves come from the screen itself.

Assay [2] can be described thus: SW1088 Cancer Cell Toxicity qHTS against the NCATS CANVASS Library (AID 1347350). Note: nearly all actives have a fitted effect of over 75% in size. Note: potency is the fitted concentration of half-maximal effect. Put shortly: as §1
Assay [3] in a line: A2780 Cisplatin Sensitive Ovarian Cancer Cell Toxicity qHTS against the NCATS CANVASS Library (AID 1347353). Note: nearly all actives have a fitted effect of over 60% in size. Note: potency is the fitted concentration of half-maximal effect. Put shortly:
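Cells are plated at 750 per well and rest for 4 hours. Compounds are added across eleven concentrations, and incubated 72 hours before ATP is quantified by luminescence.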

Assay [4] can be described thus: UWB1.289-WTBRCA1 Cancer Cell Toxicity qHTS against the NCATS CANVASS Library (AID 1347354). Note: potency is the fitted concentration of half-maximal effect. Put shortly:
(§2)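 First, 1000 cells go into each well and rest for 4 hours. Next, an 11-point dilution range is pinned in. Plates then incubate 72 hours before CellTiter-Glo addition and luminescence reading.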

Assay [5] is described as follows: HEK-293 Cancer Cell Toxicity qHTS against the NCATS CANVASS Library (AID 1347355). For outcome: series mostly up to about 46 µM. Note: nearly all actives have a fitted effect of over 65% in size. Note: potency is the fitted concentration of half-maximal effect. Put shortly:
as §2

For assay [6], the system named is NAD(P)H diaphorase (Clostridium kluyveri). As to the kind of experiment: Diaphorse counterscreen qHTS: Assay Interference Panel against the NCATS CANVASS Library (AID 1347362). A digest of the protocol: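 Counterscreen for coupling-enzyme interference: resorufin fluorescence from resazurin/NADH turnover, read after 5 min at room temperature. Compounds were tested over an 11-point series after 15 min dark preincubation with diaphorase in PBS-Tween.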

Assay [7] is described as follows: KB-8-5-11 Cancer Cell Toxicity qHTS against the NCATS CANVASS Library (AID 1347364). Note: nearly all actives have a fitted effect of over 75% in size. Note: potency is the fitted concentration of half-maximal effect. Put shortly: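 Terse: KB-8-5-11, 500 cells/well, 72 hr, 37C/5% CO2, 11-pt titration, CellTiter-Glo readout; confirmatory runs ± 1uM tariquidar in medium.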
Assay [8] in a line: SDT Cancer Cell Toxicity qHTS against the NCATS CANVASS Library (AID 1347365). Note: nearly all actives have a fitted effect of over 60% in size. Note: potency is the fitted concentration of half-maximal effect. A digest of the protocol:
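Cytotoxicity is measured from cellular ATP: compounds in an 11-point concentration series are pinned onto SDT cells, incubated 72 hr at 37C, then CellTiterGlo is added and luminescence read.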

The nature of assay [9]: KB-3-1 Cancer Cell Toxicity qHTS against the NCATS CANVASS Library (AID 1347366). Note: nearly all actives have a fitted effect of over 75% in size. Note: potency is the fitted concentration of half-maximal effect. Put shortly:
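Seed KB-3-1 cells at 500/well in DMEM with 10% FBS, add compounds, incubate 72 hr at 37C and 5% CO2, then add CellTiter-Glo and read luminescence after 10 minutes.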

The nature of assay [10]: qHTS for Hypoxia signaling pathway (HIF-1) antagonists against the NCATS CANVASS Library (AID 1347374). Note: nearly all actives have a fitted effect of over 60% in size. Note: potency is the fitted concentration of half-maximal effect. A digest of the protocol: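 Antagonism scored as loss of CoCl2-driven (60 uM stock added) HRE beta-lactamase signal, read by CCF4 FRET at 460/530 nm. Compounds were tested in an 11-point series on ME-180 reporter cells for 17 hrs at 37C, with parallel CellTiter-Glo cytotoxicity.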

Assay [11] is described as follows: qHTS for Hypoxia signaling pathway (HIF-1) agonists against the NCATS CANVASS Library (AID 1347375). Note: potency is the fitted concentration of half-maximal effect. Put shortly: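 Cells plated and rested 5 h, compounds pinned in DMSO across 11 concentrations, incubated 17 h at 37C, loaded with CCF4-AM for 2 h, fluorescence read at 460 and 530 nm, then CellTiter-Glo luminescence measured for viability and normalization.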
Assay [12] is described as follows: DH5-alpha competent E. coli microbial cell viability qHTS against the NCATS CANVASS Library (AID 1347377). To be noted: outcome: dose series up to 46.1 µM unless noted. Put shortly:
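Bacteria were dispensed at 0.2 OD, then compounds were pin-transferred. Plates were incubated overnight at 37C, after which BacTiter-Glo was added and luminescence measured 20 min later.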

The nature of assay [13]: qHTS for H2AX Agonists against the NCATS CANVASS Library (AID 1347378).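 Note: phospho-H2AX S139 level in CHO-K1 lysates by TR-FRET emission ratio.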 Note: potency is the fitted concentration of half-maximal effect. Put shortly:
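Following overnight seeding, CHO-K1 cells are incubated with a concentration series of compound for 3 hr at 37C (final DMSO 0.76%). Cells are then lysed, detection antibodies added, and emission ratio 665/620 nm recorded after 24 hr at room temperature.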

Assay [14] is described as follows: qHTS for Activators of p53 Stress Response Pathway screened against the NCATS CANVASS Library (AID 1347388). A digest of the protocol:
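Beta-lactamase reporter driven by p53 response elements in HCT-116 cells, read as the 460 nm/530 nm emission ratio after CCF4 loading, following 16 h of exposure to an 11-point series. Cell viability was measured in the same wells by CellTiter-Glo luminescence.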

A short description of assay [15]: Secretion counterscreen for inhibitors of the SERCaMP assay screened against the NCATS CANVASS Library (AID 1347390).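 Note: light from luciferase secreted into medium read as a measure of general secretion.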 Note: potency is the fitted concentration of half-maximal effect. Put shortly:
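Counterscreen identifying compounds that disrupt secretion, using SH-SY5Y cells with a constitutively secreted Gaussia luciferase reporter. A 20 h compound exposure (top 77 uM) precedes luminescent detection with coelenterazine.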
Background: The purpose of a counterscreen is to sort out artefacts and off-target activity.

A short description of assay [16]: qHTS for activators of dead-cell proteases activity screened against the NCATS CANVASS Library (AID 1347392).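 Note: luminescence from protease leaking out of membrane-damaged cells cleaving impermeant substrate; rising signal means more cytotoxicity.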 Note: potency is the fitted concentration of half-maximal effect. Put shortly:
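Luminescent dead-cell protease readout (AAF-aminoluciferin, 15 min, room temperature) after 5 h compound treatment of HepG2 cells (2000/well, pre-attached 18 h). Eleven concentrations.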

Assay [17] in a line: qHTS for inhibitors of ER calcium dysfunction: SERCaMP assay screened against the NCATS CANVASS Library (AID 1347393).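 Note: series mostly up to about 77 µM; lower secreted reporter signal means inhibitor of ER calcium depletion; nearly all actives have a fitted effect of over 40% in size.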 A digest of the protocol:
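Thapsigargin-induced ER calcium depletion drives GLuc-SERCaMP secretion from SH-SY5Y cells; compounds given 16 h beforehand were scored by lowered coelenterazine luminescence after 4 h challenge.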

The nature of assay [18]: qHTS for inhibitors of Wild type Zika virus screened against the NCATS CANVASS Library (AID 1347396). Note: potency is the fitted concentration of half-maximal effect. A digest of the protocol: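 Using ATP-based luminescence (CellTiter Glo), this screen scores rescue of Vero 766 cells from wild-type Zika killing at 72 h post-infection. Compounds are tested in a concentration series.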
The nature of assay [19]: Viability qHTS for inhibitors of the SERCaMP assay screened against the NCATS CANVASS Library (AID 1347400). Note: nearly all actives have a fitted effect of over 70% in size. Note: potency is the fitted concentration of half-maximal effect. A digest of the protocol: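 Seed SH-SY5Y-GLuc SERCaMP MJH297 cells at 1000 per well, incubate 4 h, add compounds across an 11-point range, incubate 48 h at 37C, then add CellTiter-Glo and read luminescence.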
The nature of assay [20]: Redox Reaction Profiling qHTS: Assay Interference Panel against the NCATS CANVASS Library (AID 1347401). A digest of the protocol: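 Redox-cycling liability assessed as DTT-driven conversion of resazurin (5 uM, with 200 uM DTT, HEPES pH 7.3) to fluorescent resorufin. Fluorescence at 525/598 nm measured initially and after 15 min dark incubation.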

In the case of `C=C1C[C@@]23C=CC(=O)[C@@](C)(CCC(=O)Nc4c(O)ccc(C(=O)O)c4O)C2C[C@@H]1CC3O` (stereo partly drawn), the Potency entry in [1], in [2], in [3], in [4], in assay [5] and in [6] was “inactive” throughout. Besides, the Potency result in assay [7], in [8], in assay [9], in assay [10], in [11] and in [13] was “inactive” throughout. Further, the Potency entry in assay [14], in [15], in assay [16], in assay [17], in assay [18] and in assay [19] was “inactive” in each case. Moreover, the Potency entry in assay [20] is “inactive”. The call in [12] was inactive.
For the compound `Oc1ccc(C2c3c(O)cc(O)cc3[C@@H]3C(c4ccc(O)cc4)c4c(O)cc(O)cc4[C@H]23)cc1` (stereo partly drawn), the Potency entry in assay [1], in assay [2], in assay [4], in assay [5], in [6] and in assay [7] was “inactive” each time. For the same compound, the Potency entry in [8], in assay [9], in [10], in assay [11], in [13] and in assay [15] was “inactive” throughout. Also, the Potency entry in [16], in [17], in assay [18], in assay [19] and in [20] was “inactive” in each case. In addition, in assay [12], the call was inactive.
On to `Oc1ccc(/C=C2/c3cc(O)cc(O)c3C(c3ccc(O)cc3)[C@H]2c2cc(O)cc(O)c2)cc1` (stereo partly drawn), for which the Potency in assay [1] was 3.75 µM (active). In addition, the Potency result in assay [2], in assay [3], in assay [5], in assay [6], in assay [7] and in assay [8] was “inactive” each time. Further, the Potency entry in assay [10], in assay [11], in [13], in assay [14], in assay [15] and in assay [16] was “inactive” each time. In addition, the Potency result in assay [17], in [18], in [19] and in assay [20] was “inactive” throughout. Moreover, the outcome in assay [12] was inactive.
Consider `C=CC(=C)CC[C@]1(C)[C@H]2C[C@H](OC(=O)C(C)CC)C=C3[C@H](OC(C)=O)O[C@H](OC(C)=O)[C@@]32[C@H](OC)C[C@@H]1C` (stereo partly drawn), for which the Potency is 3.44 µM (active) in assay [1]; 0.769 µM (active) in assay [2]; 1.52 µM (active) in [3]; 5.45 µM (active) in assay [4]; 4.29 µM (active) in assay [5]; 7.62 µM (active) in [7]. Further, the Potency in assay [8] was 8.55 µM (active); in [9] it was 6.79 µM (active); in assay [10], 4.86 µM (active); in assay [11], 19.3 µM (active); in assay [13] it was 19.9 µM (active); in assay [15], 3.96 µM (active). In addition, the Potency in assay [16] was 60.6 µM (active); in assay [18] it was 6.76 µM (active); in assay [19], 2.21 µM (active). The Potency result in [17] and in assay [20] was “inactive” throughout.
Turning to `CN1CC[C@]2(c3cccc4c3N[C@@H]3N(C)CC[C@]43[C@@]34CCN(C)[C@@H]3Nc3ccccc34)c3ccccc3N[C@H]12`, the Potency in [1] was 18.8 µM (active); in [3], 14.8 µM (active); in assay [5], 7.43 µM (active); in assay [7] it was 16.6 µM (active); in assay [8], 2.96 µM (active); in assay [9], 16.6 µM (active). The Potency was 14.9 µM (active) in assay [10] and 15.2 µM (active) in assay [19]. Moreover, the Potency entry in assay [6], in assay [11], in [13], in [14], in assay [17] and in assay [18] was “inactive” throughout. In assay [20], the Potency entry was “inactive”.
`C/C(=C\[C@H](C)C(=O)CCCC1CC(=O)NC(=O)C1)[C@@H]1OC(=O)/C=C/CC/C=C/C[C@@H](O)[C@@H]1C`: the Potency was 2.11 µM (active) in assay [1]; 0.833 µM (active) in [3]; 1.87 µM (active) in assay [5]; 0.935 µM (active) in [8]; 14.8 µM (active) in [9]; 1.06 µM (active) in assay [10]. In addition, the Potency in assay [15] was 3.84 µM (active); in [19] it was 5.38 µM (active). Also, the Potency result in assay [6], in assay [11], in [14], in assay [16], in assay [17] and in assay [18] was “inactive” throughout. Also, the outcome in [12] was inactive.
